Data as given in PubChem BioAssay AID2314 (National Center for Advancing Translational Sciences (NCATS), 2010).
About 37,000 (12%) of roughly 300,000 compounds were called active. For the sample, actives were picked, then their nearest neighbours and some compounds at random. Unmarked numbers belong to inactive results. Cut-off read from the data, not from the text of the source: active = max response mostly above about 13% (no sharp cut-off); inactive = mostly below about 14%.

assay: Cycloheximide Counterscreen for Small Molecule Inhibitors of Shiga Toxin; conditions: cell reporter, cycloheximide protein synthesis inhibition counterscreen; active compounds read high; note: read at 38.3 µM for the half of the compounds with a filed dose; 0% is about no effect

SMILES	max response
Cc1cc(N(C)C)nc(Cl)n1	-9.03%
O=C(NCc1cc(F)cc(C(F)(F)F)c1)C1CCC(=O)N(C2CCCC2)C1 (stereo unspecified)	25.3%
COc1ccccc1CCNC(=O)c1c(C)nn(CC(C)C)c1Cl	39% (active)
Cc1cc(-n2cnc(-c3cn(C)nc3C)n2)no1	21.3% (active)
O=C(CN1C(=O)COc2ccc(Cl)cc21)Nc1ccc(N2CCOCC2)cc1	1.87%
CCN(CC)CCN1C(=O)C(=O)/C(=C(/O)c2cnn(-c3ccccc3)c2C)C1c1cccs1 (stereo unspecified)	49.4% (active)
Cc1ccc2nc(-c3ccncc3)cc(C(=O)Nc3ccc(OC(F)F)cc3)c2c1	-4.25%
CCc1c(C)c2ccc(OC3CCCCC3=O)cc2oc1=O (stereo unspecified)	16.5% (active)
O=C(Nc1ccccc1C(=O)N1CCCCCC1)c1ccccc1Cl	-3.34%
O=C(CSc1nc2ccccc2[nH]1)Nc1nc(-c2ccccc2)c(-c2ccccc2)o1	0.677%
O=C(O)CS/C(=C\c1ccc(F)cc1)c1nc2ccccc2s1	37.2% (active)
CCc1cc(C(=O)OC)c(NC(=O)CC2Sc3ccc(C(F)(F)F)cc3NC2=O)s1 (stereo unspecified)	0.357%
CCc1ccc(Oc2nc([N+](=O)[O-])nn2C)cc1	-1.09%
O=C1CCNCCN1[C@H](CO)Cc1ccccc1	-1.44%
CSCCC(NS(=O)(=O)c1ccc2c(c1)oc(=O)n2C)C(=O)NC1CCCc2ccccc21 (stereo unspecified)	7.75%
O=C(Nc1cccc(Cl)c1)C1CCCN(c2cnccn2)C1 (stereo unspecified)	5.49%
Cn1c(-c2ccco2)nc2cc3ccccc3cc21	16.7% (active)
COc1ccccc1CN1CCN(C(c2ccccc2)c2ccccc2)CC1	-1.72%
CCOc1ccc(CNC(=O)C2CCCN(c3nnc(C)c4c(C)n(-c5ccccc5)nc34)C2)cc1 (stereo unspecified)	-1.93%
CCn1c(SCC(=O)Nc2nccs2)nnc1-c1ccncc1	-3.78%
Cc1cc(S(=O)(=O)NCC(C)C)ccc1OCC(=O)NC1CC1	1.55%
O=C(Nc1nnc(Cc2ccccc2)s1)c1cnccn1	9.38%
Cc1cc2nc(C)n(CCCNC(=O)Nc3ccccc3)c2cc1C	-3.47%
Cc1nn(C(C)C(=O)NCCC2=CCCCC2)c(=O)c2nn(-c3ccccc3)c(C)c12 (stereo unspecified)	12.2%

SMILES	max response
O=C(CC1CCCCC1)NCc1ccccc1	17.3% (active)
CCn1c(-c2cc(OC)ccc2OC)csc1=Nc1c(C)n(C)n(-c2ccccc2)c1=O	-0.97%
CCC(C)(C)NC(=O)CN(C(=O)C(=O)Nc1ccc2c(c1)OCCO2)C(C)(C)CC	-5.87%
CN(C)CCNC(=O)c1[nH]nc2c1CCc1ccccc1-2	41.8% (active)
Cc1c(C(=O)N2CCN(c3ccc(F)cc3)CC2)oc2c1C(=O)CCC2	-3.49%
O=C(NC(=S)Nc1ccc(Cl)cc1Cl)C1CC1	39.5% (active)
CCc1nc(SCC(=O)NNC(=O)c2ccc(C)cc2)c2ccccc2n1	-3.44%
C=CCn1c(=O)c(C(=O)NCc2ccc3c(c2)OCO3)c(O)c2ccccc21	-4.21%
COc1ccc(OCCCC(=O)NCCc2ccccc2)cc1	-2.28%
CCc1ccc2nc(Nc3ncc(C(C)=O)c(C)n3)nc(C)c2c1	4.49%
COCC1CCN(C(=O)c2ccc3oc(Cc4ccccc4)nc3c2)C1 (stereo unspecified)	39.1% (active)
O=C(C1CCN(S(=O)(=O)c2ccc(Br)s2)CC1)N1CCN(c2ccccc2)CC1	-2.23%
NC(=O)CC(NC(=O)Cc1cccc2ccccc12)c1ccc(NCc2cc(F)ccc2F)c([N+](=O)[O-])c1 (stereo unspecified)	-1.72%
O=C(Cc1ccccc1)Nc1cccc(NC(=O)c2ccccc2)c1	-0.775%
COc1cccc(C(=O)Nc2nnc(S(=O)(=O)N3CCCCC3)s2)c1	-1.34%
COc1ccccc1CN1CCNC(=O)C1CC(=O)N(C)CC1CCOCC1 (stereo unspecified)	-1.38%
CC(=O)c1c(C)[nH]c(C(=O)OCC(=O)NCCC(C)C)c1C	-1.49%
Cc1ccc(NC(=O)Cn2nnc(C(=O)NCc3ccco3)c2N)c(C)c1	9.89%
CCOc1ccccc1Nc1nnc(SCc2ccc(C(=O)OC)o2)s1	-4.31%
Cc1ccc(C)c(NC(=O)NNC(=O)c2ccc3ccccc3c2O)c1	3.4%
CC(NC(=S)Nc1ccc(OC(F)F)cc1)c1ccc(F)cc1 (stereo unspecified)	1.93%
Cc1ccc(-c2csc(NC(=O)c3cccs3)n2)cc1	60.5% (active)
Cn1ncc2c(N3CCCCC3)nc(NCCCO)nc21	-5.17%
CS(=O)(=O)c1sc(C(=O)NC(=S)Nc2ccc(OC(F)(F)F)cc2)c2c1C=CCC2	1.1%

SMILES	max response
CC1CCN(C2=NC(=O)/C(=C/c3ccc(O)cc3)S2)CC1	31.9% (active)
Cc1nccn1CC(=O)N/N=C/c1ccc(O)c(O)c1	-1.27%
CCOC(=O)N1CCN(c2c(NCCN3CCN(c4ccccc4F)CC3)c(=O)c2=O)CC1	-2.33%
COc1ccc2[nH]c(=O)c(CNc3ccc(C)c(C)c3)cc2c1	15% (active)
COCCNc1ncnc2c1nc1n2CCCC1	-3.81%
Cc1ccc(-n2ncc3c2CCCC3NC(=O)c2cnccn2)cc1C (stereo unspecified)	9.44%
O=C(Cc1nc2ccccc2[nH]c1=O)c1ccc(Cl)cc1	49.5% (active)
Cc1ccc2cc(CCNC(=O)c3ccc4c(c3)OCO4)c(=O)[nH]c2c1	-3.03%
O=C(Nc1nc(-c2cccnc2)cs1)c1ccccc1F	45.8% (active)
Cc1ccc(S(=O)(=O)N(Cc2ccc(Cl)cc2)c2ccccc2C(=O)NCc2cccnc2)cc1	7.18%
COc1ccc(Cl)cc1CSc1ncn[nH]1	1.38%
Cc1[nH]n(-c2ccc(Cl)cc2)c(=O)c1/C=N/n1c(C)nc2ccccc2c1=O	-2.58%
O=C(c1cccs1)N(Cc1cc2ccccc2[nH]c1=O)CC1CCCO1 (stereo unspecified)	-1.8%
COCc1nnc(NC(=O)c2ccc3c(c2)OCO3)s1	45.3% (active)
CCOC(=O)C1CCN(S(=O)(=O)c2ccc3c(c2)N(C)C(=O)CC(=O)N3C)CC1	-2.95%
CC(=O)c1cccc(NC(=O)C2CCCN(S(=O)(=O)c3cccc4nonc34)C2)c1 (stereo unspecified)	-1.65%
CCOc1ccc2nc(NCCNC(=O)C(C)(C)C)c(C)cc2c1	3.67%
Cn1c(=O)c2cn(-c3cccc4ccccc34)cc2n(C)c1=O	18.7%
CCOc1ccc(/C=N/Nc2nncc(-c3ccccc3)n2)cc1OC	5.88%
COc1ccc(NS(=O)(=O)c2cccc3nsnc23)cc1Cl	-2.31%
CC(C)CC(=O)N1CCN(Cc2cccc(Cl)c2)CC1	-0.27%
Cc1cc(C)cc(OCC(=O)Nc2cc(NC(=O)COc3cc(C)cc(C)c3)cc(C(=O)O)c2)c1	-5.04%
CC(C)(C)c1ccc(C(=O)NCCC(=O)NCc2ccco2)cc1	6.14%
Cc1ccc(N2CCN(/N=C/c3cccs3)CC2)cc1	7.5%

SMILES	max response
COc1ccc(N2CCN(C(=O)C3CCN(C(=O)c4ccccc4Cl)CC3)CC2)cc1	0.346%
CCOc1ccc(N=Cc2c(O)n(-c3cccc(C)n3)c(=O)c3ccccc23)cc1	9.6%
O=C(NNS(=O)(=O)c1ccc(F)cc1)c1ccc([N+](=O)[O-])cc1Cl	-3.45%
O=C(/C=C/c1ccco1)Nc1ccc(Oc2ccccc2)cc1	37.9% (active)
COc1ccccc1C(=O)Nc1ccnn1C1CCN(C(=O)C(C)(C)C)CC1	2.22%
Cc1oc2c(C)c3oc(=O)c(CC(=O)N[C@@H](CC(C)C)C(=O)N[C@@H](Cc4ccccc4)C(=O)O)c(C)c3cc2c1C	-3.89%
CN(c1ccccc1)S(=O)(=O)c1ccc(C(=O)NCCc2ccccc2)cc1	11.2%
NC(=O)CSc1nnc(NC(=O)c2ccc(Br)o2)s1	27.9%
NS(=O)(=O)c1ccc(NC(=O)COC(=O)c2ccc(Cl)nc2)cc1	-4.06%
CCCNC(=O)NCc1ccc(N2CCCC2=O)cc1	-2.06%
CCC(=C/c1sc2ccc3ccccc3c2[n+]1C)/C=C1\Sc2ccc3ccccc3c2N1C	-3.42%
COc1ccc(C(C(=O)NC2CCCC2)N(CCCO)C(=O)Cn2nnc(-c3ccc(C)o3)n2)cc1 (stereo unspecified)	-4.49%
N#Cc1ccc(CSc2ncccn2)cc1	19.6% (active)
CC(C)(C)C1CCC(=NNC(=O)c2ccc(Br)o2)CC1 (stereo unspecified)	35.2% (active)
CN(C)S(=O)(=O)c1cccc(NC(=O)Cc2ccsc2)c1	-3.01%
CCOc1ccc(NC(=O)c2cccc3c2C(=O)N(CC2CCCO2)C3)cc1 (stereo unspecified)	8.04%
Cc1cc(Nc2ccc(C(=O)N3CCCCC3)cc2)c2cccc(C)c2n1	-1.19%
COC(=O)c1c(C)c(C)nc(N)c1C#N	5.15%
Cc1ccc(N(C(=O)CNC(=O)c2ccco2)C(C(=O)NC2CCCC2)c2ccncc2)cc1 (stereo unspecified)	-1.23%
Cc1ccc(C(=O)NCCNC(=O)c2ccccc2)cc1	2.82%
O=C(CN1CCCCCC1)Nc1ccc(S(=O)(=O)N2CCCCC2)cc1	-2.88%
COc1ccc(N2CCN(C(=O)CSc3nnc4ncccn34)CC2)cc1	-1.32%
CS(=O)(=O)N1CCCC(C(=O)Nc2ccccc2C(F)(F)F)C1 (stereo unspecified)	0.965%
CCN(CC)C(=O)c1ccc(NC(=O)c2sccc2-c2ccccc2)cc1	0.344%
